Test results as given in PubChem BioAssay (NCATS).
Results filed as inconclusive are left out. The source made the active and inactive calls. The call rests on the fitted dose curve; in most records, active means well fitted cell-killing curve with a large enough effect; inconclusive means small, poorly fitted or top-dose-only effect, or effect the other way; inactive means no such curve, though single readings can be large or run the other way.

Experiment: Quantitative highthroughput screen to assess conditional lethalithy of SEM cells grown in Human Plasma-Like Medium with dialyzed fetal bovine serum (HPLM+ds) (AID 1963882); further: nearly all actives have a fitted effect of over 35% in size
Settings: SEM B-ALL cells in HPLM+ds, CellTiter-Glo viability, 48 h; series mostly up to 45.8 µM; viability: at the top concentration
Excerpt: Assay Provider: Jason Cantor Ph.D.
Department of Biochemistry
University of Wisconsin-Madison, Madison, WI, USA
Chemical screening studies have identified drug sensitivities across hundreds of cancer cell lines but most putative therapeutics fail to translate. Discovery and development of drug candidates in models that more accurately reflect nutrient levels in human blood is a major challenge. Here we performed high-throughput screens in conventional versus Human Plasma-Like Medium (HPLM) to identify compounds that were "missed" when screening using the artificial culture condition. Sets of conditional anticancer compounds spanned phases of clinical development and included non-oncology drugs were assessed. […] We also traced conditional phenotypes for several chemotherapeutics to availability of HPLM-specific metabolites and confirmed others for compounds whose reported targets are encoded by nonessential genes. Our findings establish generalizable strategies for exploiting conditional lethality in HPLM to reveal therapeutic candidates and mechanisms of action in cancer cells.
Described herein are the results of each viability screens against three cell lines: NOMO1 (an acute myeloid leukemia cell line); P12-Ichikawa (a T-cell acute lymphoblastic leukemia); and SEM (a B-cell ALL). Each assay was screened using 3 different cell culture media: homemade human plasma-Like medium with 10% dialyzed fetal bovine serum (HPLM+ds); RPMI1640 with 10% untreated FBS and 5mM glucose (RPMI+s); and RPMI1640 with 10% dialyzed fetal bovine serum and 5 mM glucose (RPMI+ds).
PROTOCOL TABLE (as described by Inglese J, Shamu CE and Guy RK. 2007)
SEQUENCE No. (e.g., 1, 2, 3, etc.); […] (e.g., Cells, Incubation, Reagent, etc.); VALUE and DESCRIPTION.
1; Cells; 5 uL; white, solid bottom 1536-well Greiner assay plate.
2; Compounds; 23 nL; Kalypsis pin tool (Wako USA) equipped with a 1536-well pin head to transfer to the assay plates.
3; Incubation; 48 hours; 37C incubation.
4; Reagent; 3 uL; CellTiter Glo (Promega).
5; Incubation; 5 min, room temperature
6; Detection; Luminescence, Viewlux PerkinElmer.
NOTES (numbers refer to Sequence numbers above)
1. Briefly, 5 ul of cell reagent was dispensed using a Multidrop Combi Dispenser. The NOMO1 and SEM cells were plated at 500 cells/well and the P12-Ichikawa line at 1000 cells/well.
2. After seeding the cells, 23 nL of MIPE 4.1 library compounds (in DMSO) were added to each plate using a Kalypsys 1536 Pintool dispenser. Bortezomib at final concentration of […] and DMSO were added to each plate as positive and negative controls respectively. For each screen, MIPE 4.1 compounds were added over an eleven-point concentration range […] in 3-fold dilutions.
3. Each plate was covered with a stainless steel gasketed lid to prevent evaporation and incubated for 48 hour at 37C, 95% relative humidity, and 5% CO2.
4-5. Three microliter CellTilter-GloTM luminescent substrate mix (Promega) reagent was added to the assay plate and incubated at room temperature for 5 min.
6. The luminescence signal was measured using a ViewLux (PerkinElmer) multiplate reader with a 2 second exposure time per plate. Data for each compound were normalized as percent viability such that measurements for DMSO and the empty well controls in each plate were defined as 100% and 0%, respectively.
Potency means the concentration at half of the fitted maximal effect.

| SMILES | viability | Potency |
| --- | --- | --- |
| CCc1ccc(CCOc2ccc(CC3SC(=O)NC3=O)cc2)nc1 (stereo not given) | 85.8% (inactive) |  |
| COc1cc2c(cc1-c1c(C)noc1C)ncc1[nH]c(=O)n([C@H](C)c3ccccn3)c12 |  | 1.87 µM (active) |
| Cn1cc(C[C@@H](N)C(=O)O)c2ccccc21 | 77.9% [at 23.2 µM] (inactive) |  |
| CO[C@@H]1[C@@H](O)[C@H](O)[C@@H](n2c3c(Cl)cccc3c3c4c(c5c6cccc(Cl)c6[nH]c5c32)C(=O)NC4=O)O[C@@H]1CO |  | 0.59 µM (active) |
| COC(=O)[C@]12CCC(C)(C)C[C@@H]1[C@@H]1C(=O)C=C3[C@@]4(C)C=C(C#N)C(=O)C(C)(C)[C@@H]4CC[C@@]3(C)[C@]1(C)CC2 |  | 7.43 µM (active) |
| COc1ccc2[nH]cc(CCNC(C)=O)c2c1 | 95.7% (inactive) |  |
| COc1ccc(C(=O)CC(=O)c2ccc(C(C)(C)C)cc2)cc1 | 85.5% (inactive) |  |
| C[C@H]1[C@H](NC(=O)C(=NOC(C)(C)C(=O)O)c2csc(N)n2)C(=O)N1S(=O)(=O)O | 87.4% (inactive) |  |
| O=c1[nH]c(=O)n([C@H]2C[C@@H](O)[C@@H](CO)O2)cc1I |  | 7.43 µM (active) |
| COc1ccc(-n2nc(C(N)=O)c3c2C(=O)N(c2ccc(N4CCCCC4=O)cc2)CC3)cc1 | 91.8% (inactive) |  |
| CN1C2CCC1CC(OC(=O)C(CO)c1ccccc1)C2 (stereo not given) | 98.7% (inactive) |  |
| C=C1c2cccc(O)c2C(O)=C2C(=O)[C@@]3(O)C(O)=C(C(N)=O)C(=O)[C@@H](N(C)C)[C@@H]3[C@@H](O)[C@H]12 | 95.7% (inactive) |  |
| N#Cc1ccc(COC[C@H]2O[C@@H](n3c(NCc4ccc(Cl)c(Cl)c4)nc4c(N)ncnc43)[C@@H](O)[C@@H]2O)cc1 | 87.4% (inactive) |  |
| CC(=O)O[C@]1(C(C)=O)CC[C@H]2[C@@H]3C=C(Cl)C4=CC(=O)[C@@H]5C[C@H]5[C@]4(C)[C@@H]3CC[C@@]21C | 101% (inactive) |  |
| O=C(C=Cc1ccc(CN(CCO)CCc2c[nH]c3ccccc23)cc1)NO |  | 0.264 µM (active) |
| CNC(=O)c1ccc(C)c(-n2c(C)cc(OCc3ccc(F)cc3F)c(Br)c2=O)c1 | 103% (inactive) |  |
| O=C(NC1CC1)c1cccc(-c2ccc3c(NC(=O)C4CC4)n[nH]c3c2)c1 |  | 16.6 µM (active) |
| COc1ccc([C@@H]2CC(=O)c3c(O)cc(O[C@@H]4O[C@H](CO[C@@H]5O[C@@H](C)[C@H](O)[C@@H](O)[C@@H]5O)[C@@H](O)[C@H](O)[C@@H]4O)cc3O2)cc1O | 110% (inactive) |  |
| COc1ccc2c(c1)c(CC(=O)OCC(=O)O)c(C)n2C(=O)c1ccc(Cl)cc1 | 101% (inactive) |  |
| CC#CCn1c(N2CCC[C@@H](N)C2)nc2c1c(=O)n(Cc1nc(C)c3ccccc3n1)c(=O)n2C | 88.4% (inactive) |  |

| SMILES | viability | Potency |
| --- | --- | --- |
| C=CC(=O)Nc1ccc2ncnc(Nc3ccc(OCc4cccc(F)c4)c(Cl)c3)c2c1 |  | 7.43 µM (active) |
| Cc1ccc(Nc2nccc(N(C)c3ccc4c(C)n(C)nc4c3)n2)cc1S(N)(=O)=O |  | 16.6 µM (active) |
| O=c1[nH]cc(F)c(=O)[nH]1 |  | 9.35 µM (active) |
| COC1=C(OC)C(=O)C(CC=C(C)CCC=C(C)CCC=C(C)CCC=C(C)CCC=C(C)CCC=C(C)CCC=C(C)CCC=C(C)CCC=C(C)CCC=C(C)C)=C(C)C1=O | 102% (inactive) |  |
| CO[C@@H]1C(N(C)C(=O)c2ccccc2)C[C@H]2O[C@]1(C)n1c3ccccc3c3c4c(c5c6ccccc6n2c5c31)C(=O)NC4=O (stereo not given in full) |  | 4.69 µM (active) |
| C[C@](Cc1c[nH]c2ccccc12)(NC(=O)OC1C2CC3CC(C2)CC1C3)C(=O)NC[C@H](NC(=O)CCC(=O)O)c1ccccc1 (stereo not given in full) | 105% (inactive) |  |
| Cc1ccc(C)c(OCCCC(C)(C)C(=O)O)c1 | 113% (inactive) |  |
| C[C@@H](NC(=O)c1ncnc(N)c1Cl)c1ncc(C(=O)Nc2cc(C(F)(F)F)c(Cl)cn2)s1 | 89.6% (inactive) |  |
| c1cnc2cc3c(cc2n1)C1CNCC3C1 | 104% (inactive) |  |
| CC(=O)SCC(Cc1ccccc1)C(=O)NCC(=O)OCc1ccccc1 (stereo not given) | 93.9% (inactive) |  |
| C[C@H](NCc1ccc(OCc2cccc(F)c2)cc1)C(N)=O |  | 0.469 µM (active) |
| NC(=O)c1cccnc1 |  | 16.6 µM (active) |
| COc1cc(O)c2c(c1)C1OC1C[C@H](O)[C@H](O)C(=O)C=CC[C@H](C)OC2=O (stereo not given in full) |  | 4.69 µM (active) |
| CN[C@H]1[C@@H](O[C@@H]2[C@H](O[C@@H]3[C@@H](O)[C@@H](O)[C@@H](N=C(N)N)[C@@H](O)[C@@H]3N=C(N)N)O[C@H](C)[C@@]2(O)C=O)O[C@@H](CO)[C@@H](O)[C@H]1O | 95.5% [at 15.3 µM] (inactive) |  |
| Cc1c(C(=O)Nc2ccc(N3C[C@@H](C)O[C@@H](C)C3)nc2)cccc1-c1ccc(OC(F)(F)F)cc1 |  | 2.96 µM (active) |
| COc1cc(C)c(Sc2cnc(NC(=O)c3ccc(CNC(C)C(C)C)cc3)s2)cc1C(=O)N1CCN(C(C)=O)CC1 (stereo not given) |  | 7.43 µM (active) |
| CCCCCCCCCCCCCCCC(=O)OC[C@@H](NC(=O)C(Cl)Cl)[C@H](O)c1ccc([N+](=O)[O-])cc1 | 97.6% (inactive) |  |
| CC(C)c1cnn2c(NCc3ccccc3)cc(N[C@@H](CO)[C@H](O)CO)nc12 |  | 0.743 µM (active) |
| CN[C@H]1[C@@H](O)[C@@H]2O[C@@H]3O[C@H](C)CC(=O)[C@]3(O)O[C@@H]2[C@@H](NC)[C@H]1O | 105% (inactive) |  |
| COc1cccc(-c2cc(=O)c3ccccc3o2)c1N | 116% (inactive) |  |
